From the supplement of paper PMC13380429
Unmarked numbers belong to inactive results.

tested on: Vero E6 infected with SARS-CoV-2; assay: inhibition of SARS-CoV-2 cytopathic effect; higher = more antiviral protection, active = above 15; settings: 1 nM; 48 h

| Compound | inhibition of SARS-CoV-2 cytopathic effect |
| --- | --- |
| Cn1cc(C(F)(F)F)nc1-c1ccc(OCC(O)CNCCOc2ccc(O)c(C(N)=O)c2)cc1 (stereo not given) | -0.25% |
| CC(C)C[C@H](NC(=O)[C@@H](Cc1c[nH]c2ccccc12)NC(=O)[C@H](Cc1ccc(O)cc1)NC(=O)[C@H](CO)NC(=O)[C@H](Cc1c[nH]c2ccccc12)NC(=O)[C@H](Cc1c[nH]cn1)NC(=O)[C@@H]1CCC(=O)N1)C(=O)N[C@@H](CCCNC(=N)N)C(=O)N1CCC[C@H]1C(=O)NCC(N)=O [triptorelin] | -0.4% |
| CC(=O)Nc1ccc(S(=O)(=O)c2ccc(NC(C)=O)cc2)cc1 [acedapsone] | -1.54% |
| CC(C(=O)O)c1ccc2c(c1)CC(=O)c1ccccc1S2 (stereo not given) [zaltoprofen] | 1.83% |
| CC(C)CN(C[C@@H](O)[C@H](Cc1ccccc1)NC(=O)O[C@H]1CCOC1)S(=O)(=O)c1ccc(N)cc1 [amprenavir] | -0.22% |
| CCc1cc2c(s1)-n1c(C)nnc1CN=C2c1ccccc1Cl [etizolam] | 2.37% |
| CN(C)CCN1C(=O)c2cccc3cc(NC(N)=O)cc(c23)C1=O [unbs-5162] | -0.12% |
| COc1ccc(-c2cc(=O)c3c(OC)c(OC)c(OC)c(OC)c3o2)cc1OC [nobiletin] | -1.63% |
| CC(=O)c1ccc2c(c1)N(CCCN1CCC(CCO)CC1)c1ccccc1S2 [piperacetazine] | 4.15% |
| Cc1nnc(C(=O)NC(C)(C)c2nc(C(=O)NCc3ccc(F)cc3)c(O)c(=O)n2C)o1 [raltegravir] | 3.09% |
| O[C@@H]1CO[C@H]2[C@@H]1OC[C@@H]2O [isosorbide] | -0.13% |
| O=C1c2ccccc2CCC1CNCCc1ccc(O)cc1 (stereo not given) | 0.05% |
| COCC(=O)Nc1c(I)c(C(=O)NCC(O)CO)c(I)c(C(=O)N(C)CC(O)CO)c1I (stereo not given) [iopromide] | -2.42% |
| Clc1ccccc1CNC[C@H]1CC[C@H](CNCc2ccccc2Cl)CC1 | -1.74% |
| CC[n+]1c(-c2ccccc2)c2cc(N)ccc2c2ccc(N)cc21 [homidium] | 4.78% |
| Cc1ccc(O)c(N=Nc2ccccc2)n1 | -2.81% |
| CCCCn1c(-c2ccccc2)nc(-c2ccccc2)c1CN(Cc1ccc2c(c1)OCO2)Cc1ccc2c(c1)OCO2 | 0% |
| COc1cc2cc(c1Cl)N(C)C(=O)C[C@H](OC(=O)C(C)C)[C@]1(C)O[C@@H]1[C@H](C)[C@@H]1C[C@@](O)(NC(=O)O1)[C@H](OC)/C=C/C=C(\C)C2 [ansamitocin-p-3] | 2.87% |
| Cc1ccc(-c2cn3c4c(sc3n2)CCCC4)cc1 [pifithrin-cyclic] | -1.71% |
| C#Cc1cccc(Nc2ncnc3cc(OCCOC)c(OCCO)cc23)c1 | 2.26% |

| Compound | inhibition of SARS-CoV-2 cytopathic effect |
| --- | --- |
| CN1C[C@H](C(=O)N[C@]2(C)O[C@@]3(O)[C@@H]4CCCN4C(=O)[C@H](Cc4ccccc4)N3C2=O)C[C@@H]2c3cccc4[nH]cc(c34)C[C@H]21 [dihydroergotamine] | 0.49% |
| CNC(=O)[C@H]1O[C@@H](n2cnc3c(NCc4cccc(I)c4)nc(Cl)nc32)[C@H](O)[C@@H]1O | 2.28% |
| CCCCC(CC)CCC(CC(C)C)OS(=O)(=O)O (stereo not given) [sodium-tetradecyl-sulfate] | 3.58% |
| CCc1nn(CCCN2CCN(c3cccc(Cl)c3)CC2)c(=O)n1CCOc1ccccc1 [nefazodone] | -0.85% |
| CCCS(=O)(=O)Nc1ccc(F)c(C(=O)c2c[nH]c3ncc(-c4ccc(Cl)cc4)cc23)c1F [vemurafenib] | 3.98% |
| N[C@H](C(=O)O)c1cc(O)no1 [ibotenic-acid] | 2.28% |
| O=[N+]([O-])/N=C1\NCCN1Cc1ccc(Cl)nc1 [imidacloprid] | 0.83% |
| Cc1nc(Nc2ncc(C(=O)Nc3c(C)cccc3Cl)s2)cc(N2CCN(CCO)CC2)n1 [dasatinib] | 1.14% |
| CCOP(=S)(OCC)Oc1ccc2c(C)c(Cl)c(=O)oc2c1 [coumophos] | -3.33% |
| O=C1NC(=O)C(c2cnc3ccccn23)=C1c1cn2c3c(cc(F)cc13)CN(C(=O)N1CCCCC1)CC2 | 0.79% |
| CCOC(=O)C(=O)Nc1cccc(OC)c1C(N)=O | 6.62% |
| Cc1cc(OI)c(C(C)C)cc1-c1cc(C(C)C)c(OI)cc1C [thymol-iodide] | -1.11% |
| Nc1n[nH]c2nc3ccccc3nc12 [CDK1-5-inhibitor] | 0.56% |
| CC(C)(C)c1cc(NC(=O)Nc2ccc(-c3cn4c(n3)sc3cc(OCCN5CCOCC5)ccc34)cc2)no1 [quizartinib] | -1.91% |
| COc1cc(NS(=O)(=O)c2ccc(N)cc2)nc(OC)n1 [sulphadimethoxine] | -0.84% |
| NC(=O)c1ncn([C@@H]2O[C@H](CO)[C@@H](O)[C@H]2O)n1 [ribavirin] | -5.15% |
| Cc1nc(Nc2ccc(F)cc2)nc(N2CCc3ccccc3C2C)c1C (stereo not given) [revaprazan] | 0.41% |
| CN1CCCC(n2nc(Cc3ccc(Cl)cc3)c3ccccc3c2=O)CC1 (stereo not given) [azelastine] | -1.24% |
| O=C1N=C2SCCN2C(=O)C1Cc1ccc(Cl)cc1 (stereo not given) [nuclomedone] | -1.33% |
| CO[C@@]12[C@H](COC(N)=O)C3=C(C(=O)C(C)=C(N)C3=O)N1C[C@@H]1N[C@@H]12 [mitomycin-C] | -6.42% |
